# Screening data: PubChem, Broad Institute
# STK33 kin inh: human STK33 kinase inhibition. 0.44% of 27,000 active. ADP-Glo luminescence, MBP substrate. inhibition, % at 12.5 µM. Q9BYT3; in the data active means inhibition above about 20%
# Target sequence (Q9BYT3 whole entry, looked up): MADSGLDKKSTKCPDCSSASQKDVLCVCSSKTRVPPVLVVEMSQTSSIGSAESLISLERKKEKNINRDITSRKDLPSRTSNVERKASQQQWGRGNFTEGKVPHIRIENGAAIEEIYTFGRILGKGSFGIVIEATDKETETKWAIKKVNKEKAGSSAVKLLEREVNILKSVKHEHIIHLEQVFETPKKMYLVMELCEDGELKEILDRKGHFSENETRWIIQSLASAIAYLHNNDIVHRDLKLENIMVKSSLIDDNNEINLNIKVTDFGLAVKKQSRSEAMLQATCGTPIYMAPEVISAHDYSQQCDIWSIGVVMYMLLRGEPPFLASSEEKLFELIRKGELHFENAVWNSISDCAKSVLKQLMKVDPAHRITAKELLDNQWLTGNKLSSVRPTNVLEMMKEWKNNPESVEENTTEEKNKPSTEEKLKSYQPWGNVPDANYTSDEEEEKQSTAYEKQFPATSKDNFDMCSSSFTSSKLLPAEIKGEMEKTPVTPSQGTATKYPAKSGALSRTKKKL
# NOMO-1 viab: STK33 inhibitor candidate reducing NOMO-1 cell viability; NOMO-1 AML viability, CellTiter-Glo luminescence, 72 h; inhibition, % (concentration not given with the values); 7.5% of 37,000 active; in the data active means inhibition above about 80%
# PD-1 reverse act: activators reversing PD-1 mediated T-cell inhibition; 29,000 tested, under 10 active; primary human CD4 T cells, PD-L1 beads, CellTiter-Glo 96 h; activation, % (no concentration beside the values); call rule not given here;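 further: 0% = median vehicle wells and 100% = positive control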
# * = called active by the depositor; ? = inconclusive; / = no result given; ! = not confirmed by another sample. The full list was thinned out, with hits kept by preference.
SMILES,STK33 kin inh,NOMO-1 viab,PD-1 reverse act
C[C@H](CO)N1C[C@H](C)[C@H](CN(C)Cc2ccc(-c3ccccc3)cc2)Oc2ccc(NC(=O)CCCCCC(=O)Nc3ccccc3N)cc2CC1=O,/,139.2*,-2.6
COc1ccc(NC(=O)CSc2nc(C(C)(C)C)cs2)cc1,8.2,21.5,/
CC1Oc2ccccc2OC1(O)c1ccc(Br)cc1 (stereo not given),/,106.4*,-0.5
CN(CC(=O)Nc1cc(C(F)(F)F)ccc1Cl)S(=O)(=O)c1ccc2ccccc2c1,-0.2,-16.6,1.1
Cc1cccc(-n2c(C)nnc2SCC(=O)Nc2ccc(Br)cc2F)c1,0.1,-25.1,-0.5
C[C@H]1CN([C@@H](C)CO)C(=O)c2cc(NC(=O)NC3CCCCC3)ccc2O[C@@H]1CN(C)Cc1ccc2c(c1)OCO2,1.4,25.7,0.9
Cc1nnc(Nc2ccc(OCC(=O)N3CCN(c4ccccc4)CC3)cc2)c2ccccc12,-0.4,88.2*,1.9
COC(=O)c1ccc(OC(=O)CS(=O)c2ccc(C(F)(F)F)cc2[N+](=O)[O-])cc1 (stereo not given),0.0,108.7*,/
C[C@@H]1CN([C@@H](C)CO)C(=O)c2cc(NC(=O)Nc3ccc4c(c3)OCO4)ccc2O[C@@H]1CN(C)Cc1ccc(C(F)(F)F)cc1,1.1,90.5*,1.6
C[C@H](CO)N1C[C@H](C)[C@H](CN(C)S(=O)(=O)c2ccc(F)cc2)Oc2ccc(NC(=O)CCC(F)(F)F)cc2CC1=O,-0.4,125.7*,0.4
COc1ccccc1CNC(=O)c1cc(-c2ccccn2)nc2c(Cl)cccc12,-0.2,92.1*,/
C[C@@H]1CN([C@H](C)CO)C(=O)c2cc(NC(=O)c3ccncc3)ccc2O[C@@H]1CN(C)Cc1ccc(C(=O)Nc2ccccc2N)cc1,/,?,-2.5
C[C@@H]1CCCCO[C@@H](CN(C)Cc2ccc(Cl)c(Cl)c2)[C@@H](C)CN([C@H](C)CO)C(=O)c2cc(NC(=O)Nc3ccccc3)ccc2O1,-0.3,102.9*,-1.7
C[C@H](CO)N1C[C@H](C)[C@H](CN(C)C(=O)Nc2ccc(C(F)(F)F)cc2)Oc2ccc(NC(=O)Nc3ccc(C(F)(F)F)cc3)cc2C1=O,/,74.2,-1.5
C[C@@H]1CN([C@H](C)CO)C(=O)c2cccc(NC(=O)CCCCCC(=O)Nc3ccccc3N)c2O[C@H]1CN(C)Cc1ccc(-c2ccccc2)cc1,/,125.7*,0.1
C[C@@H]1CN([C@H](C)CO)C(=O)c2cc(NC(=O)Nc3ccccc3)ccc2O[C@@H]1CN(C)C(=O)Nc1ccc(C(F)(F)F)cc1,/,86.7*,-1.3
COc1ccc(CCNC(=S)Nc2c(C)nn(C)c2C)cc1OC,-0.9,0.9,-1.6
O=C(CSc1nnc2ccc3ccccc3n12)Nc1nsc(-c2ccc(Cl)cc2)n1,-4.4,-0.4,/
C[C@H]1CN([C@@H](C)CO)C(=O)c2cc(NS(=O)(=O)c3ccc(Cl)cc3)ccc2O[C@H]1CN(C)Cc1ccc(-c2ccccc2)cc1,0.9,62.1,1.2
O=C1c2ccccc2C(=O)N1CN(C(=O)C(F)(F)F)c1ccc(Cl)cc1,/,6.0,-0.6
C[C@H]1CN([C@@H](C)CO)C(=O)Cc2cc(NC(=O)NC3CCCCC3)ccc2O[C@@H]1CN(C)Cc1ccccc1,-0.6,27.3,2.0
C[C@H](CO)N1C[C@H](C)[C@H](CN(C)Cc2ccc(Cl)c(Cl)c2)Oc2ccc(NC(=O)C3CCCCC3)cc2CC1=O,-0.5,36.8,0.8
Cc1ccc2nc(-c3cccc(NC(=O)COc4ccccc4C)c3)oc2c1,-3.8,40.8,1.4
C[C@@H]1CCCCO[C@H](CN(C)Cc2ccc(C(=O)Nc3ccccc3N)cc2)[C@@H](C)CN([C@H](C)CO)C(=O)c2cc(NS(=O)(=O)c3cn(C)cn3)ccc2O1,/,40.2,0.1
C[C@@H]1CCCCO[C@@H](CN(C)S(=O)(=O)c2ccc(F)cc2)[C@@H](C)CN([C@H](C)CO)C(=O)c2cc(NS(=O)(=O)c3ccc(F)cc3)ccc2O1,4.8,68.3,-10.3
SMILES,STK33 kin inh,NOMO-1 viab,PD-1 reverse act
Cn1c(=O)c2c(O)c(C=Nc3ccc(Cl)cc3)c(=O)n(C)c2n(C)c1=O,/,1.5,-0.7
COc1ccc(NC(=O)Nc2cccc3c2O[C@H](CN(C)C(=O)Nc2ccc(C(F)(F)F)cc2)[C@@H](C)CN([C@H](C)CO)C3=O)cc1,/,23.1,/
COc1ccc(CN(C)C[C@H]2Oc3c(NC(=O)Nc4ccc(C(F)(F)F)cc4)cccc3C(=O)N([C@H](C)CO)C[C@H]2C)cc1,/,95.3*,-5.4
Cc1c(C#N)c(Sc2ccccc2NC(=O)c2ccccc2)nc2ccccc12,/,28.9,-1.3
Cc1cc(C)c(C)c(S(=O)(=O)NCc2ccc(C(=O)Nc3ccncc3)cc2)c1C,-7.4,102.8*,-9.5
Cc1cc(C)nc(NC(=O)COc2ccc([N+](=O)[O-])cc2)n1,3.3,-7.7,2.3
Nc1nc(Cc2ccc(F)cc2F)no1,/,-0.3,0.8
COc1ccc(C(=O)Nc2sc3c(c2C(=O)NC2CCS(=O)(=O)C2)CCCC3)cc1OC (stereo not given),3.0,-3.1,0.6
COc1ccc(-c2nnc3c4ccccc4c(C)nn23)cc1S(=O)(=O)NCc1ccccc1,3.0,46.9,-0.4
C[C@@H]1CN([C@@H](C)CO)C(=O)Cc2cc(NC(=O)Nc3ccc(F)cc3)ccc2O[C@@H]1CN(C)C(=O)Nc1ccc(C(F)(F)F)cc1,1.1,32.8,/
O=c1c(-c2ccc(O)cc2)coc2cc(O[C@@H]3O[C@H](CO)[C@@H](O)[C@H](O)[C@H]3O)cc(O)c12,-4.0,96.2*,0.7
COc1cc(C(=O)NC(C)C(=O)O)cc(OC)c1OC (stereo not given),0.5,25.9,/
CCOc1c(Cl)cc(CNCc2ccccn2)cc1OC,-1.5,12.6,/
COc1ccc(CN(C)C[C@@H]2Oc3c(NC(=O)Nc4ccc(C(F)(F)F)cc4)cccc3C(=O)N([C@@H](C)CO)C[C@@H]2C)cc1,/,11.0,/
Cc1ccc(S(=O)(=O)N(C)C[C@@H]2Oc3ccc(NC(=O)Nc4ccc(F)cc4)cc3CC(=O)N([C@@H](C)CO)C[C@@H]2C)cc1,2.2,104.1*,-1.5
CC(=O)O[C@@]1(C)C[C@@H](O)[C@@H]2C=CO[C@@H](O[C@@H]3O[C@H](CO)[C@@H](O)[C@H](O)[C@H]3O)[C@@H]21,0.1,/,/
CCOc1ccccc1NC(=O)CSc1cc(C)c2cccc(C)c2n1,1.0,19.7,-3.8
C[C@H]1CN([C@@H](C)CO)C(=O)c2cccc(NC(=O)NC3CCCCC3)c2O[C@@H]1CN(C)C(=O)Nc1ccc(C(F)(F)F)cc1,/,100.0*,-4.6
O=C1C=CC(=C(c2ccc(O)cc2)c2ccc(O)cc2)C=C1,2.7,108.4*,/
O=C(CCN1C(=O)C2C3C=CC(C4CC34)C2C1=O)Oc1cccc2cccnc12 (stereo not given),-4.9,121.2*,-14.8
CCc1cc(O)c(C)c(O)c1C=O,-5.3,/,/
COC(=O)C1=C(C)NC(C)=C(C(=O)OCCN(C)Cc2ccccc2)C1c1cccc([N+](=O)[O-])c1 (stereo not given),1.7,142.3*!,-10.1
